# Counter-ions that a name gives are not always drawn.
# Experiments:
# Assay in all cases: Euclidean distance of Cell Painting phenotypic profile (signed KS, 77 features) to DMSO centroid (dimensionless distance); 5 or 10 uM (library dependent); higher = stronger phenotypic change vs DMSO (phenoactivity)
# Settings in all cases: 48 h
# 786-O = test system: 786-O
# In short: (§1)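 Five cancer lines, together with a healthy fibroblast line, received library compounds for 48 h at a library-dependent 10 or 5 uM and 0.1% DMSO final. Harmony then derived 77 features from confocal 20X images (9 fields/well) of the stained cells, scoring each as a signed Kolmogorov-Smirnov statistic against same-plate vehicle wells. After plate-position correction, correlation weighting and replicate averaging at the top dose, phenoactivity was taken as each profile's Euclidean distance to the median vehicle profile.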
# A549 = test system: A549
# In short: as §1
# DU145 = test system: DU145
# In short: as §1
# FB = test system: FB
# In short: as §1
# HEPG2 = test system: HEPG2
# In short: as §1
# OVCAR4 = test system: OVCAR4
# In short: as §1
Structure (SMILES),Euclidean distance (786-O),Euclidean distance (A549),Euclidean distance (DU145),Euclidean distance (FB),Euclidean distance (HEPG2),Euclidean distance (OVCAR4)
Cc1cc(O)cc(C)c1Cl [Chloroxylenol],0.814,0.825,1.13,0.9,0.668,0.718
CCC(=O)OCC(=O)[C@@]1(OC(=O)CC)[C@@H](C)C[C@H]2[C@@H]3CCC4=CC(=O)C=C[C@]4(C)[C@@]3(F)[C@@H](O)C[C@@]21C [Betamethasone Dipropionate],1.67,2.06,2.69,2.18,0.697,1.59
CCN(CC)CCOc1ccc2c(c1)C(=O)c1cc(OCCN(CC)CC)ccc1-2 [Tilorone dihydrochloride],2.8,3.87,2.37,5.04,4.45,3.1
CN(C)Cc1ccc(S(=O)(=O)n2ccc(/C=C/C(=O)NO)c2)cc1 [Resminostat],2.67,2.99,2.58,3.52,2.9,2.81
CO[C@@H]1[C@@H](OC(N)=O)[C@@H](O)[C@H](Oc2ccc3c(O)c(NC(=O)c4ccc(O)c(CC=C(C)C)c4)c(=O)oc3c2C)OC1(C)C [Novobiocin Sodium],0.865,0.868,0.814,1.04,0.385,1.19
COc1cc(NC(C)CCCN)c2ncccc2c1 (stereo not drawn) [Primaquine Diphosphate],0.845,2.02,1.16,2.24,2.3,1.51
CN(C)c1ccc(C(=C2C=CC(=[N+](C)C)C=C2)c2ccc(N(C)C)cc2)cc1 [Crystal Violet],3.55,2.83,3,2.46,3.45,2.56
COc1ccccc1O [Guaiacol],0.884,0.854,0.891,1.19,0.511,1.43
CCCNc1nc(Nc2ccc(C#N)cc2)ncc1C#CCCCNC(=O)[C@H](C)N(C)C(=O)/C=C/CN(C)C,6.39,4.68,5.29,5.42,5,5.67
CCOc1ccc2nc(S(N)(=O)=O)sc2c1 [Ethoxzolamide],0.892,0.718,1.34,1.35,1.09,0.937
Cc1nc2n(c(=O)c1CCN1CCC(c3noc4cc(F)ccc34)CC1)CCCC2O (stereo not drawn) [Paliperidone],0.901,0.427,0.828,0.783,0.494,0.895
CC(=O)Nc1nc2c(Oc3cc(-c4ccc(C(F)(F)F)cc4)ncn3)cccc2s1,0.826,0.619,0.706,0.556,0.84,0.981
CCOc1ccccc1OCCN[C@H](C)Cc1ccc(OC)c(S(N)(=O)=O)c1 [Tamsulosin],1.91,1.28,1.73,1.01,1.38,1.6
CC(=O)[C@H]1CC[C@H]2[C@@H]3C[C@H](C)C4=CC(=O)CC[C@]4(C)[C@H]3[C@@H](O)C[C@]12C [Medrysone],1.22,1.8,1.96,1.72,0.963,1.81
Nc1nnc(-c2cccc(Cl)c2Cl)c(N)n1 [Lamotrigine],0.851,1.05,0.825,1.12,0.712,1.42
C[C@H](NC(=O)CCc1nc2ccccc2c(=O)[nH]1)c1ccccc1,1.42,1.74,1.13,1.04,1.15,1.27
N=C(N)NC(=O)Cc1c(Cl)cccc1Cl [Guanfacine Hydrochloride],1.58,0.941,1.05,1.09,0.41,0.929
N=C(NCCCCCCNC(=N)NC(=N)Nc1ccc(Cl)cc1)NC(=N)Nc1ccc(Cl)cc1 [Chlorhexidine],2.05,3.54,1.97,2.12,2.92,3.25
OCCn1cc(-c2cnc3nnn(Cc4ccc5ncccc5c4)c3n2)cn1,0.916,0.988,0.98,0.792,1.2,1.08
Cc1cccc(CN2CCN(C(c3ccccc3)c3ccc(Cl)cc3)CC2)c1 (stereo not drawn) [Meclizine 2HCl],1.66,1.27,0.732,1.06,0.511,1.51
O=C(/C=C/c1ccc(O)c(O)c1)c1ccc(O)cc1O [Butein],1.56,1.3,1.12,1.51,1.5,1.12
CC(C)(C)OC(=O)N[C@H]1CCCCC/C=C\[C@@H]2C[C@@]2(C(=O)NS(=O)(=O)C2CC2)NC(=O)[C@@H]2C[C@@H](OC(=O)N3Cc4cccc(F)c4C3)CN2C1=O [Danoprevir (ITMN-191)],1.4,0.94,1.41,1.19,2.24,1.69
CCN(CC)C(=O)C1(c2ccccc2)CC1CN (stereo not drawn) [Milnacipran HCl],1.2,1.04,0.974,1.14,0.468,0.854
CCOc1ccc(Cc2cc([C@@H]3O[C@H](CO)[C@@H](O)[C@H](O)[C@H]3O)ccc2Cl)cc1 [Dapagliflozin],1.1,1.19,1.1,1.39,0.432,1.01

Structure (SMILES),Euclidean distance (786-O),Euclidean distance (A549),Euclidean distance (DU145),Euclidean distance (FB),Euclidean distance (HEPG2),Euclidean distance (OVCAR4)
N[C@@H](CSCCCO)C(=O)O [Fudosteine],1.5,1.77,0.71,1.34,0.516,1.3
C#C[C@]1(O)CC[C@H]2[C@@H]3CCC4=CC(=O)CC[C@@H]4[C@H]3C(=C)C[C@@]21CC [Etonogestrel],0.851,0.713,0.98,1.21,0.628,1.03
O=C1c2cccc(O)c2C(=O)c2c(O)cc(CO)cc21 [Aloe-emodin],1.1,1.14,1.2,1.05,1.08,1.41
CN(C(=O)c1c(O)c2ccccc2n(C)c1=O)c1ccccc1 [Roquinimex],0.929,0.796,1.13,1.32,0.76,0.974
CN(C/C=C/C#CC(C)(C)C)Cc1cccc2ccccc12 [Terbinafine],1.56,0.66,0.898,0.587,1.36,1.18
C1COC(NC(C2CC2)C2CC2)=N1 [Rilmenidine Phosphate],1.48,0.742,1.06,1.07,1.13,1.02
CC(C)(CCCCCC(O)CCCCCC(C)(C)C(=O)O)C(=O)O,0.76,0.809,0.925,0.851,0.375,1.06
COc1cc2c(Oc3ccc4[nH]c(C)cc4c3F)ccnc2cc1OCC1(N)CC1 [Anlotinib (AL3818) dihydrochloride],3.26,3.7,2.73,3.46,3.11,3.17
CC12CCC(CC1=O)C2(C)C (stereo not drawn) [Camphor],0.669,0.742,0.875,0.818,0.352,1.67
Cc1cccc(CC(=O)N2CCc3c2ccc(-c2cn(C)c4ncnc(N)c24)c3F)n1,1.25,2.13,1.84,1.96,1.24,1.35
Cc1ccc(S(=O)(=O)n2c(N)nc3ccccc32)cc1 [ML130 (Nodinitib-1)],0.771,1.13,0.862,0.77,1.18,0.774
N#Cc1cnc(Nc2cc(NC[C@H]3CNCCO3)c(C(F)(F)F)cn2)cn1,3.22,2.16,2.89,3.11,2.5,1.99
Cc1[nH]c2ccccc2c1CCNC(=O)c1cccs1,0.729,2.31,0.821,0.779,0.553,1.45
N=C(N)NC(=O)c1nc(Cl)c(N)nc1N [Amiloride HCl dihydrate],1.53,1.27,1.11,1.58,0.663,1.28
CS(=O)(=O)CCNCc1ccc(-c2ccc3ncnc(Nc4ccc(OCc5cccc(F)c5)c(Cl)c4)c3c2)o1,3.78,3.57,3.75,4.09,4.37,3.36
CC(C)(C(=O)O)c1ccc(C(O)CCCN2CCC(C(O)(c3ccccc3)c3ccccc3)CC2)cc1 (stereo not drawn) [Fexofenadine HCl],1.52,0.838,0.779,0.629,0.305,1.91
Cc1cnc(NC(=O)C2=C(O)c3ccccc3S(=O)(=O)N2C)s1 [Meloxicam],0.664,0.746,2.37,0.881,1.84,0.784
CC(C)C[C@H](NC(=O)[C@H](CCc1ccccc1)NC(=O)CN1CCOCC1)C(=O)N[C@@H](Cc1ccccc1)C(=O)N[C@@H](CC(C)C)C(=O)[C@@]1(C)CO1 [Carfilzomib (PR-171)],5.78,4.54,5.77,0.729,4.79,5.41
C=CCc1ccc(O)c(-c2ccc(O)c(CC=C)c2)c1 [Honokiol],0.998,0.732,1.22,1.46,1.39,1.18
Cc1nc(C)c(Cl)c(O)c1Cl [Clopidol],0.853,1.1,0.432,1.15,0.83,1.61
C/C=C(/C(=C/C)c1ccc(O)cc1)c1ccc(O)cc1 [Dienestrol],0.782,0.603,0.8,0.859,0.715,0.784
CCCC(=O)[O-].[Na+] [Sodium butyrate],1.42,0.966,1.17,1.13,0.665,1.51
N[C@H]1CONC1=O [L-Cycloserine],0.838,0.531,1.03,1.02,0.788,1.56
COC(=O)N(C)c1c(N)nc(-c2nn(Cc3ccccc3F)c3ncccc23)nc1N [Riociguat (BAY 63-2521)],1.1,0.74,0.825,1.34,0.598,0.876
